# Experimental data taken from PubChem BioAssay (NCATS).
# Inconclusive results are not listed. The source made the active and inactive calls. Unless noted, the call rests on the fitted dose curve; in most records, active means well fitted curve in the direction sought with a large enough effect; inconclusive means small, poorly fitted or top-dose-only effect, or another doubt; inactive means no such curve, though single readings can be large; an effect the other way counts as inactive or inconclusive.
# Experiments:
# [1] = NFAT Signaling Pathway (AID 444; active means well fitted curve in either direction with a large enough effect, not every such curve was filed as active;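 further: carbachol stimulus at about its EC50 of 1 µM final; on the % scale 0 is the no-effect control and ±100 the full control effect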); details: Jurkat NFAT-bla M1, carbachol, beta-lactamase ratio, 5 h; at 38 µM (top of the series)
# Outline: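 Jurkat cells with NFAT-driven β-lactamase reporter and co-expressed M1 receptor, stimulated with carbachol (final 1 uM, ~EC50), compound titration, 5 h at 37 °C. CCF4 loaded 1 h at RT; 460/530 nm ratio gave %activity and AC50.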
# [2] = molecular target: Glucocorticoid receptor (Homo sapiens) (UniProt P04150); assay: GR-GFP Redistribution (AID 450;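 active means compounds whose dose series gives a full or clear partial fitted curve of increased nuclear translocation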; further: potency means the concentration at half of the fitted maximal effect); details: U2OS GR-GFP nuclear translocation, laser cytometry, 2 h
# [3] = molecular target: Glucocorticoid receptor (Homo sapiens) (UniProt P04150); assay: GR-EFC Redistribution (AID 451; calls by dose curve; further: potency means the concentration at half of the fitted maximal effect); details: CHO-K1 GR-EFC translocation, beta-gal luminescence, 2 h
# Outline: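 CHO-K1 cells expressing nuclear EA and GR-ED fragments of b-gal; compounds titrated up to 46 uM final, 2 h at 37 C. GR nuclear translocation read as complemented b-gal luminescence after 1 h RT detection.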
# [4] = molecular target: Mitogen-activated protein kinase 10 (Mus musculus) (UniProt Q61831); assay: JNK3 AlphaScreen Assay (AID 530; active means well fitted curve in either direction with a large enough effect, not every such curve was filed as active;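 further: kinase came from lysate of stimulated human HepG2 cells; signal reports phosphorylation of biotinylated GST-cJun 1-79 at Ser73 with 10 µM ATP; on the % scale 0 is the no-effect control and ±100 the full control effect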)
# Outline: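 Pre-activated (IL-1β/TNFα) JNK3 in HepG2 lysates phosphorylates biotin-GST-cJun(1-79), 10 uM ATP; anti-phospho-cJun(Ser73) AlphaScreen read at room temperature, pH 7.6 Tris buffer. Compounds pre-incubated 15 min as titrations.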
# [5] = molecular target: Cytochrome P450 3A4 (Homo sapiens) (UniProt P08684); assay: qHTS Assay for Activators of Cytochrome P450 3A4 (AID 885); further: nearly all actives have a fitted effect of over 65% in size
# Outline: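 Signal was normalized against complete inhibition by 57 uM ketoconazole. The reaction used 20nM CYP3A4 with 25uM Luciferin-PPXE, 10-min compound preincubation and a 60-min NADPH-supported step at RT.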
# [6] = molecular target: Voltage-gated inwardly rectifying potassium channel KCNH2 (Homo sapiens) (UniProt Q12809); assay: qHTS Assay for Small Molecule Inhibitors of the Human hERG Channel Activity (AID 588834);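 further: top concentration of the series differs between compounds; on the % scale 0 is the no-effect control and ±100 the full control effect; lower thallium flux fluorescence means stronger hERG block; nearly all actives have a fitted effect of over 50% in size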
# Outline: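 Measured: FluxOR fluorescence after thallium stimulation in U2OS cells transduced with hERG by baculovirus. Compounds pre-incubated around 10 min; medium Opti-MEM with 2% FCS. AC50 from Hill equation.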
# [7] = Primary qHTS for small molecule stabilizers of the endoplasmic reticulum resident proteome: Secreted ER Calcium Modulated Protein (SERCaMP) assay (AID 1508630); further: on the % scale 0 is the no-effect control and ±100 the full control effect
# Outline: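 GLuc-SERCaMP-expressing SH-SY5Y cells, pretreated 16 h with compound, are challenged with thapsigargin to empty ER calcium stores; after 4 h, coelenterazine is added directly to the medium and luminescence is imaged.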
# [8] = molecular target: Lysosomal acid glucosylceramidase (Homo sapiens) (UniProt P04062); assay: Glucocerebrosidase-p2 (AID 348; in the data active means potency below about 10 µM; further: potency means the concentration at half of the fitted maximal effect); details: purified GBA, blue fluorogenic substrate, 40 min
# Outline: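 Compounds titrated from 0.6 nM upwards against 0.2 nM enzyme in pH 5.9 citric acid/KH2PO4, taurocholate, tween-20; blue fluorogenic substrate 80 uM, 40 min room temperature, stopped and read Ex 365/Em 440 for AC50.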
# [9] = AP1 Signaling Pathway (AID 357; active means well fitted curve in either direction with a large enough effect, not every such curve was filed as active; further: on the % scale 0 is the no-effect control and ±100 the full control effect)
# Outline: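 ME-180 cells with beta-lactamase reporter under AP-1 response element, stimulated with EC50 EGF; compounds tested in titration series, 5 h at 37 °C. CCF4 substrate added 2.5 h at room temperature; 460/530 nm emission ratio gave %activity and AC50.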
# [10] = molecular target: Cytochrome P450 1A2 (Homo sapiens) (UniProt P05177); assay: p450-cyp1a2 (AID 410; calls by dose curve; further: potency means the concentration at half of the fitted maximal effect;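 on activity change, negative = inhibition: -100% = full effect of reference inhibitor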)
# Outline: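 20nM CYP1A2 with 100uM Luciferin-ME (at Km) in 100mM KPO4; compound preincubated 10 min, NADPH regeneration added, 60 min at room temperature. Luciferin quantified by luminescence after detection reagent; normalized to 57 uM furafylline.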
# [11] = Stat Signaling Pathway (AID 446; active means well fitted curve in either direction with a large enough effect, not every such curve was filed as active)
# Outline: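 Reporter line: ME-180 cervical carcinoma, SIE-beta-lactamase. Treatment: compound with 40 pM IL-6, 5 hrs, 37 C, in low-serum OPTI-MEM with 10 mM HEPES pH 7.3. Detection: 460/530 nm fluorescence.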
# [12] = molecular target: 3',5'-cyclic-AMP phosphodiesterase 4B (Homo sapiens) (UniProt Q07343); assay: qHTS Assay for Inhibitors of PDE-IV (AID 607; active means well fitted activation curve with a large enough effect in the main read-out, with a control signal flat, not every such curve was filed as active; further: % of control where 0% means no effect)
# Outline: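 Cell-based read-out of cAMP via a modified cyclic nucleotide-gated channel and membrane potential dye (535/590 nm) in HEK293 cells expressing PDE4 endogenously. Compounds tested up to 22.9 uM final; 100 uM RO 20-1724 reference.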
# [13] = molecular target: Cytochrome P450 2D6 (Homo sapiens) (UniProt P10635); assay: qHTS Assay for Inhibitors and Substrates of Cytochrome P450 2D6 (AID 891); further: potency means the concentration at half of the fitted maximal effect; nearly all actives have a fitted effect of over 60% in size
# Outline: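 Human CYP2D6 (5 nM) with 30 uM Luciferin-ME EGE (at Km) in 100 mM KPO4, compound preincubated 10 min, then NADPH regeneration system for 60 min at room temperature. Luciferin read by luminescence; normalized to 1.43 uM quinidine.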
# [14] = qHTS Assay for Lipid Storage Modulators (AID 1519; calls by dose curve); details: Drosophila S3 cells, BODIPY lipid droplet/cell ratio, laser cytometry, cells loaded with oleic acid
# Outline: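 Cells seeded at 5,000 per well were treated with compounds over a concentration series and loaded with oleic acid (400 uM, as added). Lipid droplet fluorescence (488 nm excitation, 500-530 nm channel) was read by laser-scanning cytometry and normalized to 20 uM Triacsin C.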
# [15] = molecular target: Ubiquitin carboxyl-terminal hydrolase 1 (Homo sapiens) (UniProt O94782); assay: Inhibitors of USP1/UAF1: Pilot qHTS (AID 504865);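 further: rhodamine fluorescence freed from ubiquitin-rhodamine substrate followed over time; top concentration of the series differs between compounds; on the % scale 0 is the no-effect control and ±100 the full control effect; nearly all actives have a fitted effect of over 35% in size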
# Outline: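 Kinetic fluorescence assay: 1nM USP1/UAF1, 15 min compound preincubation, then 150nM Ub-Rho; 480/540 nm.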
# [16] = system: HIV-1 nucleocapsid protein NCp7 (binding to TG oligonucleotide); assay: HIV Nucleocapsid (AID 346; call rule not given here;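 further: potency means the concentration at half of the fitted maximal effect; potency is for inhibitors that block NC binding and lower polarization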); details: HIV-1 NC / fluorescein-TGTGTGTG probe, fluorescence polarization
# Outline: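 NCp7 100 nM + fluorescein TG4xF 10 nM; Hepes pH 7.5/250mM NaCl/1uM ZnCl2/0.004% PEG 20000; 1 hr RT; FP, 45 s exposure; oligo-only wells as negative control.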
# [17] = measured here: cell count channel max response
# [18] = measured here: lipid channel max response
# Sequence of Cytochrome P450 3A4 (Homo sapiens) (P08684 whole entry, looked up): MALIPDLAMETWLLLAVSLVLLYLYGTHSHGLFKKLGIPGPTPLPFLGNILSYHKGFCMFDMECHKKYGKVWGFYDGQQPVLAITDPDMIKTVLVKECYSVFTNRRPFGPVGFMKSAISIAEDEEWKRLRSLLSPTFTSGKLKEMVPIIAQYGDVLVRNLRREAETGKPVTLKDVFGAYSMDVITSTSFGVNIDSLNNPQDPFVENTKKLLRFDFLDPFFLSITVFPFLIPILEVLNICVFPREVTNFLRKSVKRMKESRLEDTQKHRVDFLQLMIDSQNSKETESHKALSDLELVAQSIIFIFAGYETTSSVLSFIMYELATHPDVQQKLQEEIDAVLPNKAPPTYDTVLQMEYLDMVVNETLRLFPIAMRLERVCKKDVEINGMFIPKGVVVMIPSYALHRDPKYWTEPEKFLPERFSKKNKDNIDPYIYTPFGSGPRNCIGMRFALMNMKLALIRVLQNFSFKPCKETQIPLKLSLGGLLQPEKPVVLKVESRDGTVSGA
# Sequence of Cytochrome P450 1A2 (Homo sapiens) (P05177 whole entry, looked up): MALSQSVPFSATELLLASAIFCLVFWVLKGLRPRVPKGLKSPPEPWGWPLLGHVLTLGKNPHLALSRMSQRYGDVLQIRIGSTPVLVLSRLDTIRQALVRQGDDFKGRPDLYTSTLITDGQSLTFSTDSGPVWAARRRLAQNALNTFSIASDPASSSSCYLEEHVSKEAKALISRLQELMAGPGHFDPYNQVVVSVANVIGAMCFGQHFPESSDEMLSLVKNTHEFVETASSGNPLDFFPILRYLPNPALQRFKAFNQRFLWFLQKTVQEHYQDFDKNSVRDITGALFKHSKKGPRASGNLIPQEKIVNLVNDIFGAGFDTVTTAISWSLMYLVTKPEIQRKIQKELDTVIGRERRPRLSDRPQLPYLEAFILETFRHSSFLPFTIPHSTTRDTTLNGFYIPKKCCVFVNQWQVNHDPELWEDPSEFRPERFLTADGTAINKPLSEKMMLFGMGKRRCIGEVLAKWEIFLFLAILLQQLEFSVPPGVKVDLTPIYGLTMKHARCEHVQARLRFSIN
# Sequence of Glucocorticoid receptor (Homo sapiens) (P04150 whole entry, looked up, the tested form may be a part): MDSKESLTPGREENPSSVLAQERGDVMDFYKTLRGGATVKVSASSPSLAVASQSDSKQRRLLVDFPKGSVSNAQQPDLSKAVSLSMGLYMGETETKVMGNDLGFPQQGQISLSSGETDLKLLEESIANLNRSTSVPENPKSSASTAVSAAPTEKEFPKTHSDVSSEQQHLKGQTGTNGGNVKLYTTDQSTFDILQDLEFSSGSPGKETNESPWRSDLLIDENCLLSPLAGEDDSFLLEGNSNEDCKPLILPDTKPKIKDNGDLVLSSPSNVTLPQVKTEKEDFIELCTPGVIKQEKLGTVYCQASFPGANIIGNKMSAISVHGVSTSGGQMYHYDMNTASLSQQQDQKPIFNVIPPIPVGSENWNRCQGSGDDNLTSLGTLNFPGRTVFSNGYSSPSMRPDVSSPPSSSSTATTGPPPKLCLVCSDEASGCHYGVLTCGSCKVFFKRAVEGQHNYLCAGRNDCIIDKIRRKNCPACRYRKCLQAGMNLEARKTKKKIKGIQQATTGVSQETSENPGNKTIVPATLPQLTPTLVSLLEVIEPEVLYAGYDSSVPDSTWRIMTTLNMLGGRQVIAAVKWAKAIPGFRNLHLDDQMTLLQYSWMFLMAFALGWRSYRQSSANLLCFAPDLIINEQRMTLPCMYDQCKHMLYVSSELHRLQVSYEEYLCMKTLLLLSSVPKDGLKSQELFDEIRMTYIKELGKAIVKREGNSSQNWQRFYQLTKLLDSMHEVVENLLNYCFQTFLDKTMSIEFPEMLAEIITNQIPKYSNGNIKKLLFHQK
# Sequence of 3',5'-cyclic-AMP phosphodiesterase 4B (Homo sapiens) (Q07343 whole entry, looked up): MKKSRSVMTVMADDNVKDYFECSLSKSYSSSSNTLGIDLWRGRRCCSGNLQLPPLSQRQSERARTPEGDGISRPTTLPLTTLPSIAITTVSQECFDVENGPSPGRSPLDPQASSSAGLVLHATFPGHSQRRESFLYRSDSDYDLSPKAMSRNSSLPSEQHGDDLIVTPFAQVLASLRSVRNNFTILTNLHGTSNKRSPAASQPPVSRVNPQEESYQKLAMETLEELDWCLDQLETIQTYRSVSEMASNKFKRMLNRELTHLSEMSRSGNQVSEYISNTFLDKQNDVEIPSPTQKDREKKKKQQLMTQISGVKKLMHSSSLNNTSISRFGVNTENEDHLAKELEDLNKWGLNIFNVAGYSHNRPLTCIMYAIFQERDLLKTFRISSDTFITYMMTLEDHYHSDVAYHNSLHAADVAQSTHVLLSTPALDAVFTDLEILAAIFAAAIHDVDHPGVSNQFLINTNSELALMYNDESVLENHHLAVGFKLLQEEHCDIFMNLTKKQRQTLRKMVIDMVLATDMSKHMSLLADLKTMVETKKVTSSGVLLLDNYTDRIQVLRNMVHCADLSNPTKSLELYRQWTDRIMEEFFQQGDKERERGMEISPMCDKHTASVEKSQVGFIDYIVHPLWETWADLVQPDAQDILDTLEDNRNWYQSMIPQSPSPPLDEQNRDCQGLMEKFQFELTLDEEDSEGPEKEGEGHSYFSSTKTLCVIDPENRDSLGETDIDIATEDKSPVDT
# Sequence of Voltage-gated inwardly rectifying potassium channel KCNH2 (Homo sapiens) (Q12809 whole entry, looked up): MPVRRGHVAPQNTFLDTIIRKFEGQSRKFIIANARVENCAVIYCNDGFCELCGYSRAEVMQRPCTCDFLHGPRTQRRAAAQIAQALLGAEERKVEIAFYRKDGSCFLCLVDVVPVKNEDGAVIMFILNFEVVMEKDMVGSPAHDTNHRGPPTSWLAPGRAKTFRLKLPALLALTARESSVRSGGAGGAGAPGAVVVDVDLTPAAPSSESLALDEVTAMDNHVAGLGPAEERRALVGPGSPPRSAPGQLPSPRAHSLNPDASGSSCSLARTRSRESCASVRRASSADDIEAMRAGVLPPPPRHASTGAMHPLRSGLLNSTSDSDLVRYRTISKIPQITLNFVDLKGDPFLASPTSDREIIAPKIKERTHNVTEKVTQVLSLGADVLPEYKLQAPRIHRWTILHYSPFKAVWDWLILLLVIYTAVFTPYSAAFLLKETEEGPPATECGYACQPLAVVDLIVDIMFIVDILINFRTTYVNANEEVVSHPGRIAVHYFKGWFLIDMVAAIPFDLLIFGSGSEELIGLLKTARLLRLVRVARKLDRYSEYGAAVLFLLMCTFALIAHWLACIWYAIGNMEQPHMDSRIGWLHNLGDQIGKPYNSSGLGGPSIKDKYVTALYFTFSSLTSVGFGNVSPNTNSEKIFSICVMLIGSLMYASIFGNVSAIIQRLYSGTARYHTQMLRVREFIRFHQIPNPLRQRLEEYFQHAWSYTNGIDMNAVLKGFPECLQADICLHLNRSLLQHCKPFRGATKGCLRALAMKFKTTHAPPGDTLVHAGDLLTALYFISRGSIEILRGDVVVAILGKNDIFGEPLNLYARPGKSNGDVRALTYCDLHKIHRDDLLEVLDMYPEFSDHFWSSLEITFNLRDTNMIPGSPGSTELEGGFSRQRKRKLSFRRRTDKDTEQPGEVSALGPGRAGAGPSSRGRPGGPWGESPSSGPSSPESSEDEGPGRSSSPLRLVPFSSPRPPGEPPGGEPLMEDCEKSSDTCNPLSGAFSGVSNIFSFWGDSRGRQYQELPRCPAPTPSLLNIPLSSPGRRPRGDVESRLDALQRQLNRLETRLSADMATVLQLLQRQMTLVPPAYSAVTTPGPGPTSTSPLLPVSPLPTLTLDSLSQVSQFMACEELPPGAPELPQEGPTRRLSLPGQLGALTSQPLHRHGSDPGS
# Sequence of Lysosomal acid glucosylceramidase (Homo sapiens) (P04062 whole entry, looked up): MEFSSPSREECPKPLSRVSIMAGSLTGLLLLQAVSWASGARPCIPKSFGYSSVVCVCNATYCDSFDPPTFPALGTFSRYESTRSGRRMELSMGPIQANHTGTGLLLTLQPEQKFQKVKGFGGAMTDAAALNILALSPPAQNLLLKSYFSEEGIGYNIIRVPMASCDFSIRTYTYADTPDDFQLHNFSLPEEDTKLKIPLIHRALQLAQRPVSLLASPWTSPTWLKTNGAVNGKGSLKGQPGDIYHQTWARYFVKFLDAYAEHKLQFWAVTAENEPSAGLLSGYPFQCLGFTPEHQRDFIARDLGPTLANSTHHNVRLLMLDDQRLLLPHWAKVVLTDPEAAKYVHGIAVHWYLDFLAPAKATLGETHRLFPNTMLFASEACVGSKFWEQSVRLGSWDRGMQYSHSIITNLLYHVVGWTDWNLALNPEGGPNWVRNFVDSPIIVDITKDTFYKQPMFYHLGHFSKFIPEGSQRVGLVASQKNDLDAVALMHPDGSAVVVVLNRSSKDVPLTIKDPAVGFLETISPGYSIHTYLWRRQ
# Sequence of Cytochrome P450 2D6 (Homo sapiens) (P10635 whole entry, looked up): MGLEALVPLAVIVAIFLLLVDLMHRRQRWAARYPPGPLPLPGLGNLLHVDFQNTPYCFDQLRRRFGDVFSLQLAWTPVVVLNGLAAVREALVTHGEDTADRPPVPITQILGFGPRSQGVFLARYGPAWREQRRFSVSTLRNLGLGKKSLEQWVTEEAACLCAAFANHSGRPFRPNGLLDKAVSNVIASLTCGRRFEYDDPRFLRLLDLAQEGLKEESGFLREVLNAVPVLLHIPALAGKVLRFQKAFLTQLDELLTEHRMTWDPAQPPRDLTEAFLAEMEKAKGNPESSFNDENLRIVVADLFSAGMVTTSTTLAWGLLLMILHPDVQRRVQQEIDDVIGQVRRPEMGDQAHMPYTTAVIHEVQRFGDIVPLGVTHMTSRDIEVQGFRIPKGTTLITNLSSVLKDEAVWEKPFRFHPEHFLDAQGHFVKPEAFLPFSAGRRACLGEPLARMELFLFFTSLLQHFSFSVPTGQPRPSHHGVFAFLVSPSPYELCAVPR
smiles,measurement,setting,value
CCc1c(C(=O)OC)ncc2[nH]c3cc(OC)c(OC)cc3c12,"activity change, negative = inhibition",[1],-26.6% (inactive)
same,Potency,[2],> 46 µM (inactive)
same,Potency,[3],> 46 µM (inactive)
same,outcome,[4],inactive
same,Potency,[5],inactive
same,Potency,[6],inactive
same,outcome,[7],inactive
O=C(Oc1ccccc1)N1CCC2(CCCN(Cc3nccs3)C2)CC1,Potency,[8],> 11.4 µM (inactive)
same,outcome,[9],inactive
same,Potency,[10],inactive
same,outcome,[11],inactive
same,Potency,[3],> 46 µM (inactive)
same,outcome,[4],inactive
same,Potency,[12],inactive
same,Potency,[5],inactive
same,Potency,[13],5.01 µM (active)
same,outcome,[7],inactive
CN1C[C@H](C(=O)N[C@]2(C)O[C@]3(O)[C@H]4CCCN4C(=O)[C@H](Cc4ccccc4)N3C2=O)C[C@H]2c3cccc4[nH]cc(c34)C[C@@H]21,"activity change, negative = inhibition",[14]; at 25.7 µM (top of the series),-4.57% (inactive)
same,max response,[14]; [17],-15.1%
same,max response,[14]; [18],-19.9%
CCCN(C/C=C\I)[C@@H]1CCc2ccc(O)cc2C1,Potency,[10],25.1 µM (active)
same,Potency,[2],> 46 µM (inactive)
same,Potency,[3],> 46 µM (inactive)
same,Potency,[13],0.0158 µM (active)
same,outcome,[7],inactive
CCCN1CCc2cccc3c2C1Cc1ccc(O)c(O)c1-3 (centres undefined),"activity change, negative = inhibition",[14]; at 57.5 µM (top of the series),1.73% (inactive)
same,max response,[14]; [17],-26.8%
same,max response,[14]; [18],-25.9%
Cc1nnc2ccc(-c3cccc(C(F)(F)F)c3)nn12,Potency,[10],0.0794 µM (active)
same,Potency,[2],> 46 µM (inactive)
same,Potency,[3],> 46 µM (inactive)
same,outcome,[4],inactive
same,Potency,[12],inactive
same,Potency,[5],inactive
same,Potency,[15],inactive
same,outcome,[7],inactive
O=C(Oc1ccccc1)N1CCC2(CCN(Cc3ccncc3)CC2)CC1,Potency,[16],> 20 µM (inactive)
same,Potency,[8],> 11.4 µM (inactive)
same,outcome,[9],inactive
same,outcome,[11],inactive
same,Potency,[3],> 46 µM (inactive)
same,outcome,[4],inactive
same,Potency,[12],inactive
same,Potency,[5],inactive
same,outcome,[7],inactive
CC(C)[C@@]1(NC(=O)[C@@H]2C[C@@H]3c4cccc5[nH]cc(c45)C[C@H]3N(C)C2)O[C@@]2(O)C3CCCN3C(=O)[C@H](Cc3ccccc3)N2C1=O (some centres undefined),"activity change, negative = inhibition",[14]; at 57.5 µM (top of the series),-0.282% (inactive)
same,max response,[14]; [17],-13.2%
same,max response,[14]; [18],-14.4%
same,Potency,[6],inactive
